# Source: PubChem BioAssay AID1159580 (chemical genetic matrix, 2015)
# Among all 5,500 compounds or so, about 2,000 (36%) were called active. Roughly 18% stayed inconclusive and do not appear here. The list shows a part of the results. A number with no mark means an inactive call. Rule as the data show it: active = normalized growth mostly below about 0.91 (no sharp cut-off); inconclusive = no clear call, values can overlap the other calls; inactive = mostly above about 0.92.
# Experiment: chemical genetic growth profiling, strain panel (AID 1159580);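 also: tested at 20 µM; growth read once vehicle control cultures reached saturation at 30 °C; 1 = growth at the plate median or of vehicle wells; lower values mean less growth of the strain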
# Settings: S. cerevisiae deletion strains, growth OD
# [1] = locus YHR030C, strain SLT2, active compounds read low
# [2] = locus YHR079C, strain IRE1, active compounds read low
# [3] = locus YJL095W, strain BCK1, active compounds read low
# [4] = locus YJR066W, strain TOR1, active compounds read low
# [5] = locus YLR113W, strain HOG1, active compounds read low
# [6] = locus YNL183C, strain NPR1, active compounds read low
# [7] = locus YOR231W, strain MKK1, active compounds read low
# [8] = locus YPL256C, strain CLN2, active compounds read low
compound,measurement,setting,value
Cc1cccc2c3c(ccc12)C1=C(C(=O)C3=O)C(C)CO1 (configuration not stated),normalized growth,[1],0.128 (active)
same,normalized growth,[2],0.174 (active)
same,normalized growth,[3],0.263 (active)
same,normalized growth,[4],0.756 (active)
same,normalized growth,[5],0.163 (active)
same,normalized growth,[6],0.72 (active)
same,normalized growth,[7],0.133 (active)
same,normalized growth,[8],0.141 (active)
C[C@H]1COC2=C1C(=O)C(=O)c1c2ccc2c1CCCC2(C)C,normalized growth,"locus YAL021C, strain ccr4, active compounds read low",0.859 (active)
same,normalized growth,"locus YAL026C, strain drs2, active compounds read low",0.583 (active)
same,normalized growth,"locus YAL030W, strain snc1, active compounds read low",0.858 (active)
same,normalized growth,"locus YBL061C, strain skt5, active compounds read low",0.725 (active)
same,normalized growth,"locus YBR009C, strain hhf1, active compounds read low",0.534 (active)
same,normalized growth,"locus YBR023C, strain chs3, active compounds read low",0.783 (active)
same,normalized growth,"locus YBR171W, strain sec66, active compounds read low",0.808 (active)
same,normalized growth,"locus YBR231C, strain swc5, active compounds read low",0.675 (active)
same,normalized growth,"locus YBR279W, strain paf1, active compounds read low",0.725 (active)
same,normalized growth,"locus YCL011C, strain gbp2, active compounds read low",0.65 (active)
same,normalized growth,"locus YCL016C, strain dcc1, active compounds read low",0.691 (active)
same,normalized growth,"locus YCL061C, strain MRC1, active compounds read low",0.668 (active)
same,normalized growth,"locus YCL069W, strain vba3, active compounds read low",0.659 (active)
same,normalized growth,"locus YCR088W, strain abp1, active compounds read low",0.866 (active)
same,normalized growth,"locus YDL005C, strain med2, active compounds read low",0.828 (active)
same,normalized growth,"locus YDL040C, strain nat1, active compounds read low",0.9 (active)
same,normalized growth,"locus YDR001C, strain nth1, active compounds read low",0.913 (active)
same,normalized growth,"locus YDR069C, strain doa4, active compounds read low",0.868 (active)
same,normalized growth,"locus YDR137W, strain rgp1, active compounds read low",0.23 (active)
same,normalized growth,"locus YDR159W, strain sac3, active compounds read low",0.301 (active)
same,normalized growth,"locus YDR195W, strain ref2",0.823 (active)
same,normalized growth,"locus YDR297W, strain sur2, active compounds read low",0.75 (active)
same,normalized growth,"locus YDR334W, strain swr1, active compounds read low",0.729 (active)
same,normalized growth,"locus YDR335W, strain msn5, active compounds read low",0.658 (active)
same,normalized growth,"locus YDR392W, strain spt3, active compounds read low",0.0851 (active)
same,normalized growth,"locus YEL003W, strain gim4, active compounds read low",0.77 (active)
same,normalized growth,"locus YEL037C, strain rad23, active compounds read low",0.883 (active)
same,normalized growth,"locus YEL061C, strain CIN8 (second series), active compounds read low",0.527 (active)
same,normalized growth,"locus YER015W, strain faa2, active compounds read low",0.845 (active)
same,normalized growth,"locus YER016W, strain bim1, active compounds read low",0.666 (active)
same,normalized growth,"locus YER111C, strain swi4, active compounds read low",0.478 (active)
same,normalized growth,"locus YER155C, strain BEM2 (second series), active compounds read low",0.334 (active)
same,normalized growth,"locus YFR010W, strain ubp6, active compounds read low",0.871 (active)
same,normalized growth,"locus YGL167C, strain pmr1, active compounds read low",0.936
same,normalized growth,"locus YGL173C, strain kem1, active compounds read low",0.801 (active)
same,normalized growth,"locus YGL227W, strain vid30, active compounds read low",0.546 (active)
same,normalized growth,"locus YGL240W, strain doc1, active compounds read low",0.649 (active)
same,normalized growth,"locus YGL253W, strain hxk2, active compounds read low",0.545 (active)
same,normalized growth,"locus YHR013C, strain ard1, active compounds read low",0.604 (active)
same,normalized growth,"locus YHR027C, strain rpn1, active compounds read low",0.872 (active)
same,normalized growth,[1],0.139 (active)
same,normalized growth,[2],0.25 (active)
same,normalized growth,"locus YHR142W, strain chs7, active compounds read low",0.379 (active)
same,normalized growth,"locus YJL092W, strain hpr5, active compounds read low",0.871 (active)
same,normalized growth,"locus YJL095W, strain BCK1 (second series), active compounds read low",0.408 (active)
same,normalized growth,[3],0.31 (active)
same,normalized growth,"locus YJL115W, strain asf1, active compounds read low",0.886 (active)
same,normalized growth,"locus YJL129C, strain trk1, active compounds read low",0.22 (active)
same,normalized growth,"locus YJL154C, strain vps35, active compounds read low",0.913 (active)
same,normalized growth,"locus YJL164C, strain tpk1, active compounds read low",0.69 (active)
same,normalized growth,"locus YJL166W, strain qcr8, active compounds read low",0.349 (active)
same,normalized growth,[4],0.701 (active)
same,normalized growth,"locus YKL160W, strain elf1, active compounds read low",0.462 (active)
same,normalized growth,"locus YKR026C, strain gcn3, active compounds read low",0.853 (active)
same,normalized growth,"locus YKR091W, strain srl3, active compounds read low",0.893 (active)
same,normalized growth,"locus YLL001W, strain dnm1, active compounds read low",0.819 (active)
same,normalized growth,"locus YLL026W, active compounds read low",0.843 (active)
same,normalized growth,"locus YLL041C, strain sdh2, active compounds read low",0.901 (active)
same,normalized growth,"locus YLR027C, strain aat2, active compounds read low",0.662 (active)
same,normalized growth,[5],0.208 (active)
same,normalized growth,"locus YLR221C, strain rsa3, active compounds read low",0.662 (active)
same,normalized growth,"locus YLR258W, strain gsy2, active compounds read low",0.723 (active)
same,normalized growth,"locus YLR262C, strain YPT6 (second series), active compounds read low",0.2 (active)
same,normalized growth,"locus YLR320W, strain mms22, active compounds read low",0.613 (active)
same,normalized growth,"locus YLR342W, strain FKS1, active compounds read low",0.626 (active)
same,normalized growth,"locus YLR357W, strain rsc2, active compounds read low",0.934
same,normalized growth,"locus YLR370C, strain arc18, active compounds read low",0.806 (active)
same,normalized growth,"locus YLR384C, strain iki3, active compounds read low",0.904 (active)
same,normalized growth,"locus YML120C, strain ndi1, active compounds read low",0.371 (active)
same,normalized growth,"locus YMR058W, strain fet3, active compounds read low",0.619 (active)
same,normalized growth,"locus YMR125W, strain sto1, active compounds read low",0.476 (active)
same,normalized growth,"locus YMR129W, active compounds read low",0.824 (active)
same,normalized growth,"locus YMR205C, strain PFK2, active compounds read low",0.531 (active)
same,normalized growth,"locus YMR231W, strain pep5, active compounds read low",0.714 (active)
same,normalized growth,"locus YNL071W, strain lat1, active compounds read low",0.18 (active)
same,normalized growth,[6],0.666 (active)
same,normalized growth,"locus YNL209W, strain ssb2, active compounds read low",0.817 (active)
same,normalized growth,"locus YNL248C, strain rpa49, active compounds read low",0.735 (active)
same,normalized growth,"locus YNL322C, strain KRE1 (second series), active compounds read low",0.801 (active)
same,normalized growth,"locus YNR049C, strain mso1, active compounds read low",0.903 (active)
same,normalized growth,"locus YOR001W, strain rrp6, active compounds read low",0.608 (active)
same,normalized growth,"locus YOR070C, strain gyp1, active compounds read low",0.752 (active)
same,normalized growth,"locus YOR080W, strain dia2, active compounds read low",0.912 (active)
same,normalized growth,"locus YOR083W, strain WHI5, active compounds read low",0.712 (active)
same,normalized growth,"locus YOR106W, strain vam3, active compounds read low",0.581 (active)
same,normalized growth,[7],0.213 (active)
same,normalized growth,"locus YOR265W, strain rbl2, active compounds read low",0.895 (active)
same,normalized growth,"locus YOR270C, strain vph1, active compounds read low",0.543 (active)
same,normalized growth,"locus YOR290C, strain snf2, active compounds read low",0.775 (active)
same,normalized growth,"locus YPL051W, strain arl3, active compounds read low",0.549 (active)
same,normalized growth,"locus YPL078C, strain atp4, active compounds read low",0.453 (active)
same,normalized growth,"locus YPL106C, strain sse1, active compounds read low",0.537 (active)
same,normalized growth,"locus YPL240C, strain hsp82, active compounds read low",0.761 (active)
same,normalized growth,[8],0.19 (active)
